The list is not random: actives were taken first. Their share in the collection is about 2.3%.
Bim-Mcl-1 = inhibitors of Bim peptide binding to Mcl-1, primary screen, biochemical, bead-based flow cytometry, multiplex; Induced myeloid leukemia cell differentiation protein Mcl-1 (Homo sapiens), Q07820; inhibition, % at 10 µM; AID 1009, 2008; hit rate 0.1% among 190,000; Bim peptide-Mcl-1 binding; in the data active = inhibition above about 40%;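 also: 0% = no compound tracer wells and 100% = peptide blocker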
Target sequence (Q07820 whole entry, looked up): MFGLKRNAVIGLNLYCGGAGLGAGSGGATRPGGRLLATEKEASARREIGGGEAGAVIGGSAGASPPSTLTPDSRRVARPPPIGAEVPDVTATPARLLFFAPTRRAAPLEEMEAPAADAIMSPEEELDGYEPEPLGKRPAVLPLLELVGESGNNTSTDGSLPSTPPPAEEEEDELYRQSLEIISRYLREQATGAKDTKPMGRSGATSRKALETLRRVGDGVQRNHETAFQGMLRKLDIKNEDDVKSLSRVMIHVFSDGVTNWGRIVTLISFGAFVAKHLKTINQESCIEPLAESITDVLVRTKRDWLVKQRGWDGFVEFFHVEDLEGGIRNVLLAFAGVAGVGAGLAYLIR
BCLXL inh = inhibitors of human Bcl-xL, primary screen, biochemical, fluorescence polarization, HTS; hit rate 0.7% among 320,000; GST-Bcl-xL / FITC-Bim BH3 peptide fluorescence polarization; inhibition, % at 10.9 µM; Bcl-2-like protein 1 (Homo sapiens), Q07817;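 active = inhibition above the mean of all tested compounds plus 3 SD, cutoff set per campaign, cut at about 30% in these data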;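 also: 0% = DMSO wells and 100% = unlabeled Bim-BH3 peptide competitor; inhibitors lower millipolarization by displacing the labeled peptide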
Mcl1 Bid PPI = Mcl-1/Bid binding inhibitors, primary screen, biochemical, TR-FRET, 1536-well; Induced myeloid leukemia cell differentiation protein Mcl-1 (Homo sapiens), Q07820; AID 1021, 2008; TR-FRET Mcl-1/Bid-Dy647 peptide binding; hit rate 0.97% among 220,000; inhibition, % at 21.7 µM;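 active = compounds that cut the binding signal by more than half at the single screening dose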;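 also: His-tagged Mcl-1 with europium anti-His antibody binding Bid BH3 peptide; 0% = Mcl-1 plus peptide wells and 100% = peptide-only wells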
MCL1 BIM primary = inhibitors of MCL1 binding to BIM-BH3, primary screen, biochemical, fluorescence polarization. inhibition, % at 10.9 µM. hit rate 0.68% among 320,000. GST-MCL1 / FITC-Bim-BH3 fluorescence polarization. Induced myeloid leukemia cell differentiation protein Mcl-1 (Homo sapiens), Q07820;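 active = inhibition above the mean inhibition of all tested compounds plus 3 SD, set per campaign, cut at about 40% in these data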;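 also: 0% = DMSO wells and 100% = unlabeled Bim-BH3 peptide control; higher means more loss of mP so more displacement of Bim peptide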
Mcl1-Noxa inh = Mcl-1/Noxa binding inhibitors, primary screen, biochemical, TR-FRET, 1536-well | Induced myeloid leukemia cell differentiation protein Mcl-1 (Homo sapiens), Q07820 | TR-FRET Mcl-1/Noxa peptide binding, 2 h | hit rate 1.5% among 220,000 | AID 1022, 2008 | inhibition, % at 21.7 µM;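 active = compounds that cut the protein-peptide binding signal by more than 50% relative to plate controls in a single-dose test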;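 also: His-tagged Mcl-1 with rhodamine Noxa BH3 peptide and terbium anti-His antibody; 0% = Mcl-1 plus Noxa peptide wells and 100% = peptide-only wells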
GLD-1 RNA inh = GLD-1/TGE RNA complex disruptors, primary screen, biochemical, fluorescence polarization. hit rate 0.44% among 320,000. purified GLD-1 + fluorescein TGE RNA. inhibition, % at 5.96 µM;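 active = percent inhibition above a per-plate cutoff, the plate mean of test compounds plus 3 SD, cut at about 30% in these data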;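 also: 0% = DMSO wells with GLD-1 and probe and 100% = wells lacking GLD-1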
* hit, by the source's call; nt = no result shown.

SMILES | Bim-Mcl-1 | BCLXL inh | Mcl1 Bid PPI | MCL1 BIM primary | Mcl1-Noxa inh | GLD-1 RNA inh
Cc1ccnc(NC(c2ccncc2)c2c(C)[nH]c3ccccc23)c1 (stereo not drawn) | -4 | 8 | 51* | 8 | 35 | 3
COc1cc(OC)cc(C(=O)N2CCN(Cc3ccccc3C(F)(F)F)CC2)c1 | -2 | 14 | 67* | 10 | 39 | 4
COCC(=O)Nc1ccc2c(c1)OCC(=O)N2Cc1ccc(C)cc1 | nt | 4 | nt | 6 | nt | -1
CCSc1sccc1C1C(C#N)=C(N)N(c2cccnc2)C2=C1C(=O)CCC2 (stereo not drawn) | -1 | 31* | -3 | 31 | 19 | 12
O=C(CNCc1ccncc1)Nc1cc(S(=O)(=O)N2CCCCC2)ccc1Cl | -7 | 2 | 55* | -2 | 35 | -14
COc1cc(CN2CCC(CCC(=O)NC3CC3)CC2)cc(Cl)c1OC | nt | 5 | nt | -5 | nt | 1
COc1cccc(CNC(=O)CN(C)S(=O)(=O)c2ccc3c(c2)n(C)c(=O)c(=O)n3C)c1 | nt | 3 | nt | 5 | nt | -2
CCOC(=O)[C@H]1[C@H]2COc3ccc(OC)cc3[C@@H]2N2C(=O)CN(Cc3ccc(F)cc3)C(=O)[C@@]12C | nt | 1 | nt | 1 | nt | -3
Cc1ccc(NC(=O)c2cc(-n3cnnc3)ccc2Cl)cc1 | 1 | -2 | -10 | -2 | 5 | 0
O=C(Cc1c(F)cccc1Cl)N1CCN(S(=O)(=O)c2cccc(F)c2)CC1 | nt | -8 | nt | -8 | nt | -4
CC(C)CN(C(=O)CN(C)C(=O)c1ccco1)c1c(N)n(CC(C)C)c(=O)[nH]c1=O | nt | -6 | nt | -12 | nt | 9
Cc1ccc(N=C2NC(=O)/C(=C\c3ccco3)S2)cc1 | -3 | 5 | -28 | 13 | 45 | -3
O=C1CSC(c2ccc(Cl)cc2)N1c1cccnc1 (stereo not drawn) | nt | 0 | -10 | 5 | 13 | 4
N=C1/C(=C/c2cccn2-c2ccc([N+](=O)[O-])cc2)C(=O)N=C2SC=CN12 | -7 | 4 | -63 | 21 | 61* | 3
CCCCN1CC(=O)N2[C@H](c3ccc(OC)cc3)[C@@H]3C(=O)N(CC)C(=O)[C@@H]3[C@]2(C)C1=O | nt | 3 | nt | 10 | nt | 3
O=C(O)c1[nH]c2ccccc2c1C=NCc1ccccc1Cl | 0 | 0 | 89* | 0 | -5 | -8
Cn1cccc1-c1nc2ccccc2[nH]1 | nt | 0 | -35 | -7 | -7 | 4
O/N=C1/CCCSc2ccccc21 | -2 | 6 | 2 | 9 | 86* | 10
CC(=O)c1cccc(NC(=O)CSc2ccc(-c3ccco3)nn2)c1 | nt | 9 | nt | 10 | nt | 4
O=C(O)c1ccc(N/N=C/C2=C(N3CCOCC3)C(=C\c3ccccc3)/CC2)cc1 | nt | -24 | -81 | -23 | 75* | -2
CCCCN(C(=O)c1cc(S(=O)(=O)N2CCCCCC2)ccc1OC)c1ccccc1 | nt | 0 | nt | -5 | nt | 3
O=C(NCc1cccnc1)c1ccc(S(=O)(=O)N2CCCCC2)cc1 | 0 | 3 | 9 | 1 | 24 | 2
Nc1cc2nc[nH]c2cc1N | 8 | nt | -9 | nt | 74* | nt
CCc1nc(C)ccc1OCC(=O)O | -1 | -2 | 22 | -8 | 20 | 4
COc1cccc(CNC(=O)C(NS(=O)(=O)c2ccc3c(c2)CCN3C(C)=O)C(C)C)c1 (stereo not drawn) | nt | -1 | nt | -5 | nt | 6
O=C(COC(=O)c1ccc(Br)o1)Nc1ccc(N2CCOCC2)cc1 | nt | 6 | nt | -1 | nt | -2
C=CCc1c(C)nc(SCCC)[nH]c1=O | -3 | 3 | 3 | -4 | 98* | 1
CCOC(=O)C1=C(O)/C(=C/c2ccc(OCC(=O)O)c(OC)c2)SC1=Nc1ccc(OCC)cc1 | -5 | 6 | -14 | 10 | 24 | 4
N#CCC(=O)Nc1ccc(C(=O)N2CCN(S(=O)(=O)c3ccc4ccccc4c3)CC2)cc1 | nt | -10 | nt | -18 | nt | -16
CC(C)(C)c1ccc(OCCC(=O)OCC(=O)N2c3ccccc3NC(=O)C2(C)C)cc1 | nt | -1 | nt | -3 | nt | 12

Bioassay records deposited in PubChem BioAssay by several laboratories.
